Only some compounds are listed: those with a hit (about 6.6% of all), similar ones and a draw of the others.
Anthrax LF prot – blocks Bacillus anthracis lethal factor protease; P15917; multiplex microsphere protease cleavage assay, LF; inhibition, % at 10 µM; actives 0.12% (n = 360,000); note: plate controls were buffer without enzyme for full effect and enzyme alone for no effect
GDH-TPI inh – GDH-TPI coupled enzyme inhibition counter-screen; actives 1.2% (n = 360,000); AID 588335; inhibition, % at 4.8 µM; GDH-TPI coupled enzyme counterscreen, NADH absorbance; in the data active = inhibition above about 30%;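 note: 0% = DMSO wells and 100% = wells lacking the enzyme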
BoNT-F LC inh – BoNT F light chain protease inhibition | actives 0.22% (n = 360,000) | inhibition, % at 10 µM | Multiplex microsphere protease cleavage assay, flow cytometry; in the data active = inhibition above about 35%, passing the limit was not always enough; inconclusive = no clear call, values can overlap the other calls; note: plate controls were buffer without enzyme for full effect and enzyme alone for no effect
BoNT A protease – blocks Botulinum neurotoxin A light chain protease. multiplex microsphere protease substrate cleavage, flow cytometry. inhibition, % at 10 µM. actives 0.17% (n = 360,000); note: plate controls were buffer without enzyme for full effect and enzyme alone for no effect
Bead autofluor – counter-screen for toxin protease inhibitors: compound fluorescence; actives 3.1% (n = 360,000); compound autofluorescence counterscreen, microsphere flow cytometry; stronger effect = higher value; fluorescence intensity (concentration not given with the values); in the data active = fluorescence intensity above about 16000; inconclusive = no clear call, values can overlap the other calls
FBA Mtb inh – Mtb fructose-bisphosphate aldolase inhibition. P9WQA3. purified M. tuberculosis FBA, fluorescence read-out. inhibition, % at 1 µM. actives 2.3% (n = 360,000). AID 588726; in the data active = inhibition above about 27%;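 note: 0% = vehicle and 100% = reference inhibitor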
Target sequence (P9WQA3 whole entry, looked up): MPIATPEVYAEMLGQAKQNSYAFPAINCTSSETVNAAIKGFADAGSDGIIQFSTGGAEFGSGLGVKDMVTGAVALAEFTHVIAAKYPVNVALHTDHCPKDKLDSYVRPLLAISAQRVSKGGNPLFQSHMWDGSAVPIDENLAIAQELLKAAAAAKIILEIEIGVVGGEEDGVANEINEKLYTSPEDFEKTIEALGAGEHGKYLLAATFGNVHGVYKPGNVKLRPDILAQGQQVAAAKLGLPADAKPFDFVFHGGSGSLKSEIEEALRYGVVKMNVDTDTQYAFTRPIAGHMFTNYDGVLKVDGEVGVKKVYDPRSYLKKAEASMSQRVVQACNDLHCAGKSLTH
* hit, by the source's call; ? = inconclusive; . = no result given; + = active, no number; ! = a repeat was not active. Cut-off read from the data, not from the text of the source, unless noted: active = inhibition above about 30%; inconclusive = no clear call, values can overlap the other calls; inactive = below that.

SMILES	Anthrax LF prot	GDH-TPI inh	BoNT-F LC inh	BoNT A protease	Bead autofluor	FBA Mtb inh
Cc1csc(SCC(=O)Nc2ccc3[nH]c(=O)[nH]c3c2)n1	-6	3	-15	0	3368	2
O=C1N/C(=N\N=C\c2ccccn2)SC1Cc1cccc(SC(F)F)c1 (stereo unspecified)	-1	47*	-12	-1	11205	0
Cc1ccc(NC(=S)N(C)C)cc1C	2	6	-1	0	5732	2
O=C(Nc1c2c(nn1-c1ccc(F)cc1)CS(=O)(=O)C2)C12CC3CC(CC(C3)C1)C2	-2	-5	-3	?	24380*	-1
C=CCn1c(SCC(=O)Nc2ccccc2C)nnc1-c1ccncc1	-2	-4	-3	1	2806	6
FC(F)(F)c1nnc2c(Sc3ccc(Cl)cc3)nc3ccccc3n12	-14	18	-5	1	5798	2
COC(=O)c1ccc(CSc2ncn[nH]2)o1	2	1	-3	?	20355*	3
O=C(NCC1CCCO1)C1CC(c2ccccc2Cl)=NO1 (stereo unspecified)	1	-11	1	1	21967*	1
O=C(c1ccc(C(F)(F)F)cc1)c1c[nH]c(C(=O)NCCCn2ccnc2)c1	-1	4	1	?	19564*	-1
O=C(O)c1cccc(NC(=O)c2cccc(S(=O)(=O)N3CCc4ccccc4C3)c2)c1	-6	-8	-5	0	4358	2
Cc1ccc2cc(C(c3nnnn3Cc3ccccc3)N3CCc4ccccc43)c(=O)[nH]c2c1C (stereo unspecified)	-1	25	2	1	20150*	4
CCCCc1nnc(SCCSc2nnc(CCCC)n2N)n1N	-1	3	-1	0	23554*	0
CC(O)/C=C/c1ccc2ccccc2n1 (stereo unspecified)	-4	11	-6	-3	17160*	1
C=CCn1c(CCNC(=O)c2ccccc2F)nnc1SCc1nc2ccccc2c(=O)[nH]1	-2	1	-4	-3	24056*	2
O=C(CSc1ccc(S(=O)(=O)N2CCOCC2)cn1)Nc1ccc(F)c(F)c1	0	3	-1	2	?	-1
CCOC(=O)c1c2c3c(cccc3[nH]c1=O)C(=O)c1ccccc1-2	6	1	4	4	3588	0
Cc1ccc(N(C)C(=O)N2CCN(S(=O)(=O)c3ccc(C)c(C)c3)CC2)cc1	-1	-1	-9	-6	24506*	0
COc1ccc(C(C#N)CC(=O)c2ccc(OC)c(OCc3ccccc3)c2)cc1OC (stereo unspecified)	-3	-6	5	1	3316	-3
Cc1nc(-c2ccccc2)sc1-c1ccnn1C	-2	2	-11	-1	4359	124*
Nc1cccc(C#Cc2ccc3c(=O)c4ccccc4oc3c2)c1	-3	11	4	1	3571	5
Cc1ccc(-n2c(N)c(C(=O)N3CCN(C)CC3)sc2=S)cc1	-3	6	-2	-1	21266*	1
O=C(NCCN1CCOCC1)c1cc(-c2ccc(Cl)c(Cl)c2)on1	-1	-7	-9	-1	5942	1
NC(=O)N/N=C/c1ccc(-c2ccc(S(=O)(=O)Nc3ncccn3)cc2)o1	?	37*	6	4	?	9
O=C(CSc1nnc2scc(-c3ccccc3)n12)Nc1ccc2c(c1)OCCO2	2	3	-5	?	16931*	-4
COc1cccc(N=c2oc3cc(O)ccc3cc2C(=O)NCC2CCCO2)c1 (stereo unspecified)	-9	-1	-6	0	4716	+
SMILES	Anthrax LF prot	GDH-TPI inh	BoNT-F LC inh	BoNT A protease	Bead autofluor	FBA Mtb inh
Cc1cc(=O)c2ccccc2s1	-7	32*	5	2	4003	-3
CC(Oc1ccc(Br)cc1)C(=O)Nc1ccc(S(=O)(=O)NC2=NCCCCC2)cc1 (stereo unspecified)	-2	9	10	7	?	6
Cc1ccc(N2C(S)=C(C#N)C(=O)NC2c2cccs2)cc1 (stereo unspecified)	0	3	0	0	2188	1
Nn1c(SCc2nc3ccccc3[nH]2)nnc1-c1cccnc1	-2	0	0	0	22326*	-1
CS(=O)(=O)Nc1ccc(C(=O)CC(=O)Nc2ccc([N+](=O)[O-])cc2)cc1	.	77*	.	.	.	1
COc1cc(/C=C/C2=NNC(=O)CC2)cc(OC)c1OC	-4	45*	19	0	3923	8
O=C(CN1CCN(Cc2ccccc2)CC1)NCC1COc2ccccc2O1 (stereo unspecified)	-2	3	-3	-1	23257*	1
CC(=O)C(c1ccccc1)C(c1ccccc1)C(C)[N+](=O)[O-] (stereo unspecified)	14	10	-4	-2	3966	4
CC(C)Cc1cc(C(=O)N2N=C(C(F)F)CC2(O)C(F)F)c2ccccc2n1 (stereo unspecified)	0	-13	-12	-10	22633*	2
CCOC(=O)Cn1c(C)cc(COC)c(C#N)c1=O	-3	17	0	0	3391	12
CC(C)(C)c1nnc(N/N=C/c2ccccc2)n(N)c1=O	-1	21	-1	0	1951	-1
Cc1ccccc1C(=O)c1cn[nH]c1-c1ccccc1O	-1	-6	-7	-2	3881	3
COc1cc(/C=C(\C#N)C(=O)NCc2ccccc2)ccc1OCc1ccc(C(=O)O)cc1	-6	59*	-10	-2	6472	-5
COC(=O)c1ccccc1NC(=O)CSc1nnc(Cc2ccc(Cl)cc2)o1	-23	-4	11	6	19277*	2
Clc1ccc(-n2nnc(-c3cccnc3Cl)n2)cn1	8	12	-10	0	2862	5
CC1(C(=O)NCCCN2CCCC2=O)CCN1CCc1ccccc1 (stereo unspecified)	0	11	-6	-1	4092	-2
Cn1c(=O)oc2cc(S(=O)(=O)N3CCN(c4ccc(F)cc4)CC3)ccc21	-3	3	-1	0	3649	0
Cc1ccc(S(=O)(=O)N2CCCCC2)cc1NC(=O)c1nn(C)c(=O)c2ccccc12	-2	-2	8	0	5622	0
CCC(C)n1c(=S)[nH]c2c(sc3ccc([N+](=O)[O-])cc32)c1=O (stereo unspecified)	-4	0	-1	-1	10217	0
CC1Cc2nc(SCC(=O)NCC3CCCO3)n(-c3ccc(F)cc3)c(=O)c2S1 (stereo unspecified)	1	3	-6	0	4484	1
COc1ccc(CCNC(=O)c2cc3ccc(Cl)cc3nc2N)cc1	7	.	-19	1	5800	.
Cc1cccn2c(=O)c3cc(C(=O)NCCc4ccccc4)c(=N)n(CCCn4ccnc4)c3nc12	6	-4	-5	2	3428	129*
O=C(Nc1cc(Cl)ccc1-n1cncn1)c1ccc(Br)o1	2	-7	5	1	4252	2

Source: PubChem (several laboratories)
